The values below come from PubChem BioAssay AID1159580 (chemical genetic matrix, 2015).

Among all 5,500 compounds or so, about 2,000 (36%) were called active. About 18% were inconclusive and are not listed. Some of the results follow. Unmarked numbers belong to inactive results. No stated cut-off is given here; in the data, active means normalized growth mostly below about 0.91 (no sharp cut-off); inconclusive means no clear call, values can overlap the other calls; inactive means mostly above about 0.92.

The nature of the experiment: chemical genetic growth profiling, strain panel (AID 1159580).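 Further: tested at 20 µM; growth read once vehicle control cultures reached saturation at 30 °C; 1 = growth at the plate median or of vehicle wells; lower values mean less growth of the strain.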 The conditions noted are these: growth OD.
Setting [1] is: S. cerevisiae deletion strains, locus YAL013W, strain DEP1, hits give low values.
The mark [2] stands for this setting: S. cerevisiae deletion strains, locus YBR229C, strain ROT2, hits give low values.
Setting [3] is: S. cerevisiae deletion strains, locus YDL101C, strain DUN1, hits give low values.
Where [4] appears, read: S. cerevisiae deletion strains, locus YDL134C, strain PPH21, hits give low values.
Setting [5] is: S. cerevisiae deletion strains, locus YDR150W, strain NUM1, hits give low values.
[6] abbreviates: S. cerevisiae deletion strains, locus YEL061C, strain CIN8, hits give low values.
Where [7] appears, read: S. cerevisiae deletion strains, locus YGR078C, strain PAC10, hits give low values.
Where [8] appears, read: S. cerevisiae deletion strains, locus YHR030C, strain SLT2, hits give low values.
Where [9] appears, read: S. cerevisiae deletion strains, locus YHR087W, strain rtc3, hits give low values.
Where [10] appears, read: S. cerevisiae deletion strains, locus YJL187C, strain SWE1, hits give low values.
The mark [11] stands for this setting: S. cerevisiae deletion strains, locus YJR043C, strain POL32, hits give low values.
The mark [12] stands for this setting: S. cerevisiae deletion strains, locus YJR075W, strain HOC1, hits give low values.
The mark [13] stands for this setting: S. cerevisiae deletion strains, locus YLR039C, strain RIC1, hits give low values.
Setting [14] is: S. cerevisiae deletion strains, locus YLR058C, strain SHM2 (second series), hits give low values.
Where [15] appears, read: S. cerevisiae deletion strains, locus YLR085C, strain ARP6, hits give low values.
Where [16] appears, read: S. cerevisiae deletion strains, locus YLR262C, strain YPT6, hits give low values.
The mark [17] stands for this setting: S. cerevisiae deletion strains, locus YML094W, strain GIM5, hits give low values.
Where [18] appears, read: S. cerevisiae deletion strains, locus YMR219W, strain ESC1, hits give low values.
[19] abbreviates: S. cerevisiae deletion strains, locus YMR263W, strain SAP30, hits give low values.
Setting [20] is: S. cerevisiae deletion strains, locus YNL153C, strain GIM3, hits give low values.
Setting [21] is: S. cerevisiae deletion strains, locus YNL298W, strain CLA4 (second series), hits give low values.
[22] abbreviates: S. cerevisiae deletion strains, locus YNL322C, strain KRE1, hits give low values.
[23] abbreviates: S. cerevisiae deletion strains, locus YNR030W, strain Alg12, hits give low values.
[24] abbreviates: S. cerevisiae deletion strains, locus YOL006C, strain TOP1, hits give low values.
[25] abbreviates: S. cerevisiae deletion strains, locus YPL055C, strain LGE1, hits give low values.
The mark [26] stands for this setting: S. cerevisiae deletion strains, locus YPL241C, strain CIN2, hits give low values.
Setting [27] is: S. cerevisiae deletion strains, locus YPR135W, strain CTF4, hits give low values.

As to `O=[N+]([O-])c1ccc(C2N(Cc3ccccc3)CCC3CCCCN32)cc1` (stereo unspecified), the normalized growth is, setting by setting: under setting [1], 1; under setting [2], 0.998; under setting [3], 1; under setting [4], 1.01; under setting [5], 0.997; under setting [6], 0.983. For the same molecule, the normalized growth was 1.01 under setting [7]; 0.954 under setting [8]; 0.985 under setting [9]; 0.999 under setting [10]; 1.01 under setting [11]; 0.966 under setting [12]. In addition, the normalized growth (S. cerevisiae deletion strains, locus YKL190W, strain CNB1, hits give low values) was 1.01; the normalized growth under setting [13] is 1; the normalized growth under setting [14] was 1.01; the normalized growth under setting [15] was 1.02; the normalized growth under setting [16] is 0.908; the normalized growth under setting [17] is 0.983. Besides, the normalized growth is 0.988 under setting [18]; 0.998 under setting [19]; 1.01 under setting [20]; 1.01 under setting [21]; 1.01 under setting [22]; 1.02 under setting [23]. In addition, the normalized growth runs as follows: under setting [24], 0.972; under setting [25], 0.985; under setting [26], 0.995; under setting [27], 1.03.

On to `COc1cc(Cl)c(Cl)cc1Cl`, for which the normalized growth was 0.991 under setting [1]; 1 under setting [2]; 0.997 under setting [3]; 0.997 under setting [4]; 1.01 under setting [5]; 0.992 under setting [6]. In addition, the normalized growth under setting [7] is 1; the normalized growth (S. cerevisiae deletion strains, locus YGR229C, strain SMI1, hits give low values) was 0.997; the normalized growth under setting [8] was 0.94; the normalized growth under setting [9] was 1.01; the normalized growth under setting [10] was 0.999; the normalized growth under setting [11] is 0.974. The normalized growth is, setting by setting: under setting [12], 1.03; under setting [13], 0.986; under setting [14], 0.994; under setting [15], 1.06; under setting [16], 0.96; under setting [17], 1.03. In addition, the normalized growth by setting is: under setting [18], 1.01; under setting [19], 1.01; (S. cerevisiae deletion strains, locus YMR307W, strain GAS1, hits give low values) 1.06; under setting [20], 0.983; under setting [21], 0.948; under setting [22], 1.01. The normalized growth by setting is: under setting [23], 0.98; under setting [24], 0.949; under setting [25], 1.1; under setting [26], 1.02; under setting [27], 0.91; (S. cerevisiae strains, strain wild type, hits give low values) 0.981.

Regarding `COP(=S)(OC)Oc1cc(Cl)c(Cl)cc1Cl`, the normalized growth was 0.127 (active) under setting [8]; 0.163 (active) (S. cerevisiae deletion strains, locus YHR079C, strain IRE1, hits give low values); 0.163 (active) (S. cerevisiae deletion strains, locus YJL095W, strain BCK1, hits give low values); 0.08 (active) (S. cerevisiae deletion strains, locus YJR066W, strain TOR1, hits give low values); 0.163 (active) (S. cerevisiae deletion strains, locus YLR113W, strain HOG1, hits give low values); 0.0646 (active) (S. cerevisiae deletion strains, locus YNL183C, strain NPR1, hits give low values). Moreover, the normalized growth by setting is: (S. cerevisiae deletion strains, locus YOR231W, strain MKK1, hits give low values) 0.152 (active); (S. cerevisiae deletion strains, locus YPL256C, strain CLN2, hits give low values) 0.151 (active).
